In PubChem BioAssay:
Measured potencies and affinities stand elsewhere. Inconclusive results are not listed. Values without a mark were called inactive. The source made the active and inactive calls. No rule for the calls is given here.

Assay: general cell-killing toxicity readout – plate reader, dry powder samples, cytotoxicity control for PAX8 inhibitor project, dose response (AID 743021)
Conditions: cell line, non-specific cytotoxicity counter-screen; series mostly up to 35 µM; activity change, negative = cytotoxicity: at the top concentration
With `COc1cccc(-c2ccc3c(c2)[C@@H]2[C@@H](CCN2S(=O)(=O)c2ccccc2C)[C@H](CO)N3C)c1` the “activity change, negative = cytotoxicity” value was -3.34% [at 30 µM].
In the case of `COc1cc(/C=C/C(=O)N2CCC=CC2=O)cc(OC)c1OC`, the “activity change, negative = cytotoxicity” value was 64.5%.
For `C[C@@H]1CCCCO[C@H](CN(C)C(=O)Cc2ccccc2)[C@@H](C)CN([C@@H](C)CO)C(=O)c2cc(NS(=O)(=O)c3ccc(Cl)cc3)ccc2O1`, the “activity change, negative = cytotoxicity” value was 0.008%.
For `C[C@H](CO)N1C[C@H](C)[C@H](CN(C)CC2CCCCC2)OCCCC[C@H](C)Oc2ccc(NC(=O)Nc3ccccc3)cc2C1=O`, the “activity change, negative = cytotoxicity” value was -25.9%.
In the case of `C[C@H](CO)N1C[C@H](C)[C@@H](CN(C)S(=O)(=O)c2ccc(Cl)cc2)OCCCC[C@H](C)Oc2ccc(NS(=O)(=O)c3ccc(F)cc3)cc2C1=O`, the “activity change, negative = cytotoxicity” value was -13.7%.
In the case of `CN(C)CCCN(C(=O)CCOc1ccccc1)c1nc2c(F)cccc2s1`, the “activity change, negative = cytotoxicity” value was 38.1%.
In the case of `COc1ccccc1NC(=O)N1CCCCN2[C@H](C1)[C@@H](c1ccc(-c3cccc(C#N)c3)cc1)[C@@H]2CO`, the “activity change, negative = cytotoxicity” value was 1.51%.
For `COc1ccc(-c2cc(C(F)(F)F)nc(S(=O)(=O)CCCC(=O)Nc3cc(C)on3)n2)cc1OC`, the “activity change, negative = cytotoxicity” value was 8.08%.
In the case of `COc1ccc(S(=O)(=O)Nc2ccc3c(c2)C(=O)N([C@H](C)CO)C[C@H](C)[C@H](CN(C)S(=O)(=O)c2ccc(F)cc2)OCCCC[C@H](C)O3)cc1`, the “activity change, negative = cytotoxicity” value was -22.6%.
In the case of `C[C@H]1CN([C@@H](C)CO)S(=O)(=O)c2ccc(C#Cc3ccccc3F)cc2O[C@H]1CN(C)C(=O)c1ccc2c(c1)OCO2`, the “activity change, negative = cytotoxicity” value was -5.86%.
For `O=C(CCS(=O)(=O)c1ccccc1)Nc1nc2ccc(F)cc2s1`, the outcome was “inactive”.
